The target of the first assay is KIAA0564. Put plainly: pooled miR-30 sensor sort-seq; sequence = guide strand. Particulars: shRNA.
Sequence TAGTCTTTGCTTATTGTCCTTG came in with a sensor-assay potency score (higher = more potent) of -0.514.

TAACAACTTAAGTTGGTCCTTG came in with a sensor-assay potency score (higher = more potent) of 0.426.

Take TAGAACATCCAGCACAGTCAGG: the sensor-assay potency score (higher = more potent) is -1.28.

In turn, TTGAATATAACAACTTAAGTTG registered a sensor-assay potency score (higher = more potent) of -0.73.

In the case of TTGTGGAGGAGTAACATCTTTT, the sensor-assay potency score (higher = more potent) is -1.09.

Sequence TAAACATATATCTTTAACCATG yielded a sensor-assay potency score (higher = more potent) of -1.59.

Turning to TCTTTGTAGAACACCAGCCAGT, the sensor-assay potency score (higher = more potent) was -0.952.

The next assay has as its target KIAA0664. Described as above. Particulars: shRNA.
The sequence TTTTCTTCTGCAGCACAGCGAA showed a sensor-assay potency score (higher = more potent) of -0.902.

The sequence TTGCACTCGACCGAGGAGCAGA came in with a sensor-assay potency score (higher = more potent) of -0.997.

Turning to TTGACGTGCTTGACCACGGGGA, the sensor-assay potency score (higher = more potent) is -0.0674.

With TTGCTCTCGTAGACTCGGGCGA, the sensor-assay potency score (higher = more potent) is -0.673.

Sequence TTGAAGGTCGGGCTGATCTGGT registered a sensor-assay potency score (higher = more potent) of -0.0579.

AAGTTCTTCTTGAAGGTCGGGC yielded a sensor-assay potency score (higher = more potent) of -0.0493.

The sequence TTGAGCACGTCCTCCTCGGTGA displayed a sensor-assay potency score (higher = more potent) of -0.45.

In turn, TTCTTCTTGAAGGTCGGGCTGA showed a sensor-assay potency score (higher = more potent) of -0.121.

TACGTCTTGAAGATGTGCTTGG came in with a sensor-assay potency score (higher = more potent) of 0.188.

The sequence TTTCTTCTGCAGCACAGCGAAG had a sensor-assay potency score (higher = more potent) of -1.66.

Take TTGGAGACCAGCTCGTCGGCGG: the sensor-assay potency score (higher = more potent) is -0.677.

TGCATCTTGGTCTCCTCGCTGG returned a sensor-assay potency score (higher = more potent) of -0.849.

The target of another assay is KIAA0930. Described as above. The following applies: shRNA.
For ATAGAAAAGCATGTCGTCCTGC, the sensor-assay potency score (higher = more potent) was determined as 0.0437.

TTGCTGTACTTGTAGAAGCCAA displayed a sensor-assay potency score (higher = more potent) of -0.811.

TTTGTCACTAGCCACCAGCTCC gave a sensor-assay potency score (higher = more potent) of -0.835.

Regarding AAAAGCATGTCGTCCTGCCGGG, the sensor-assay potency score (higher = more potent) was -0.426.

As to TAAGTGTGCATAGAGAAGGAAG, the sensor-assay potency score (higher = more potent) is -1.42.

Turning to TTCAGCTTCAGCCAGGACCCGA, the sensor-assay potency score (higher = more potent) was -1.04.

With TCACCTGTAGACACTCGGCTGA, the sensor-assay potency score (higher = more potent) was -0.216.

As for TTATGGATGTGAATGTCCCCGC, the sensor-assay potency score (higher = more potent) is -0.555.

TTCTTCATCTCAGCGATCCGGT yielded a sensor-assay potency score (higher = more potent) of -0.0677.

In turn, TTCTTGAGCGCCTCGTAGCGGA yielded a sensor-assay potency score (higher = more potent) of -0.914.

For TTCTCCATGAAGTAGGTGGAGA, the sensor-assay potency score (higher = more potent) is -1.12.

Turning to AAGTAGGTGGAGAACATCCAAG, the sensor-assay potency score (higher = more potent) was -1.37.

The target in another assay is KIAA1217. The description is as above. The following applies: shRNA.
TTGAACTTCCATTCTGTGCCTT: the sensor-assay potency score (higher = more potent) stood at 0.894.

TTTGCTTGAACTTCCATTCTGT returned a sensor-assay potency score (higher = more potent) of 0.925.

TATTTTGTAGCTCTGGTCTGTG came in with a sensor-assay potency score (higher = more potent) of 0.157.

In the case of TAGTGATCCAGATTTTGCCTTT, the sensor-assay potency score (higher = more potent) is -0.121.

TTTCCCATTATAGTGATCCAGA had a sensor-assay potency score (higher = more potent) of -1.06.

The sequence TTTCTCGATAGACACTGCCCTG registered a sensor-assay potency score (higher = more potent) of -1.06.

TTTTTTTAAATGTAACTCCGAC: the sensor-assay potency score (higher = more potent) was -0.293.

For TTCTTCAATGAACAAGCTCTGC, the sensor-assay potency score (higher = more potent) was -0.544.

Sequence TTCTCGATAGACACTGCCCTGT came in with a sensor-assay potency score (higher = more potent) of -0.436.

The record behind these values is the OligoGym collection.
Note: reference of the scale not given here.
